Laboratory results as given in PubChem BioAssay (EPA / NIEHS).
Inconclusive results are not listed. Active and inactive are the calls of the source. The calls were made as follows: active = hit-call score of the fitted dose curve at least 0.9, where 1 is the maximum; inconclusive = response in the unintended direction; inactive = score below 0.9.

Experiment: ATG_Hpa5_TRANS: Attagene TRANS-FACTORIAL HepG2 Assay for human GAL4-Hpa5 Hepatocyte Transcription Factor Basal Promoter (AID 2282975);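 also: hits are increases in reporter mRNA over DMSO baseline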
Details: HepG2 Attagene GAL4-Hpa5 transcription reporter
Experimental: ATG_TRANS is a cell-based, multiplexed-readout assay that uses HepG2, a human liver cell line, with measurements taken at 24 hours after chemical dosing in a 24-well plate.ATG_Hpa5_TRANS is one of 30 assay component(s) measured or calculated from the ATG_TRANS assay. It is designed to make measurements of mRNA induction, a form of inducible reporter, as detected with fluorescence intensity signals by Reverse transcription polymerase chain reaction (RT-PCR) and Capillary electrophoresis technology.Data from the assay component ATG_Hpa5_TRANS was analyzed into 1 assay endpoint. This assay endpoint, ATG_Hpa5_TRANS, was analyzed in the positive analysis fitting direction relative to DMSO as the negative control and baseline of activity. Using a type of inducible reporter, measures of mRNA for gain-of-signal activity can be used to understand the background control at the transcription factor-level as they relate to the gene . Furthermore, this assay endpoint can be referred to as a secondary readout, because this assay has produced multiple assay endpoints where this one serves a background control function. To generalize the intended target to other relatable targets, this assay endpoint is annotated to the background measurement intended target family, where the subfamily is internal marker.
Human liver HepG2 cells are transiently transfected with multiple reporter transcription units (MRTUs) in 6-well plates using FuGene 6 reagent (Roche; 3 ml FuGene/1 mg DNA). The MRTU constructs are regulated by a cis-regulating element (promoter). […] A major difference between the CIS and TRANS system is that in CIS activities of endogenous TFs are measured, whereas the TRANS assay evaluates changes in activities of exogenous, chimeric NR-Gal4 proteins. […] At the end of 24 hour incubation, total RNA was isolated using TriZol reagent (Invitrogen). The isolated RNA is then reverse-transcribed using oligo(dT) primer and Mo-MLV reverse transcriptase (Invitrogen) with DNAse I (Ambion) treatment for 30 min. The one-tenth of the produced cDNA was amplified by PCR using Taq DNA polymerase (Invitrogen) and two reporter sequence-specific primers. The PCR products were fluorescently labeled by primer extension with 6-arboxyfluorescein (6-FAM) 5'-labeled reporter sequence-specific primer (2 min at 95 C, 20 s at 68 C and 10 min at 72 C) and these products were digested with 5U of HpaI (New England Biolabs) for 2h at 37 C. The fragments were purified using Qiaquick PCR columns (Qiagen), analyzed on an ABI 3130xL genetic analyzer (Applied Biosystems) with peak positions identified by using a set of X-rhodamine (ROX)-labeled MapMarker1000 molecular weight standards (BioVentures). The raw capillary electrophoresis data was processed using Attagraph software (Attagene).
For `CC(Oc1cccc(Cl)c1)C(=O)O` (stereo not given), the outcome was “inactive”. In the case of `CCOP(=O)(SC(C)CC)N1CCSC1=O` (stereo not given), the outcome was “inactive”. In the case of `CCC(=O)Nc1ccc(Cl)c(Cl)c1`, the outcome was “inactive”. In the case of `CC(C)=CC1C(C(=O)OCN2C(=O)C3=C(CCCC3)C2=O)C1(C)C` (stereo not given), the outcome was “inactive”. For `CCOP(=O)(NC(C)C)Oc1ccc(SC)c(C)c1` (stereo not given), the outcome was “inactive”. With `CSC1=N[C@@](C)(c2ccccc2)C(=O)N1Nc1ccccc1` the outcome was “inactive”. For `COP(=O)(OC)C(O)C(Cl)(Cl)Cl` (stereo not given), the outcome was “inactive”. In the case of `CCCCSP(=O)(SCCCC)SCCCC`, the outcome was “inactive”. For `CCC(=NOC/C=C/Cl)C1=C(O)CC(C2CCOCC2)CC1=O` (stereo not given), the outcome was “inactive”. For `CCCOCC(=Nc1ccc(Cl)cc1C(F)(F)F)n1ccnc1`, the outcome was “inactive”. For `C#CC(C)(C)NC(=O)c1cc(Cl)cc(Cl)c1`, the outcome was “inactive”. In the case of `CC(C)N(C(=O)SCC(Cl)=C(Cl)Cl)C(C)C`, the outcome was “inactive”. In the case of `Nc1c(Cl)cc([N+](=O)[O-])cc1Cl`, the outcome was “inactive”. For `O=[N+]([O-])c1cc(C(F)(F)F)c(Cl)c([N+](=O)[O-])c1Nc1ncc(C(F)(F)F)cc1Cl`, the outcome was “inactive”. In the case of `CCC(CC)Nc1c([N+](=O)[O-])cc(C)c(C)c1[N+](=O)[O-]`, the outcome was “inactive”. In the case of `CCOC(=O)CC(SP(=O)(OC)OC)C(=O)OCC` (stereo not given), the outcome was “inactive”. In the case of `COc1ccc(C(=CC(=O)N2CCOCC2)c2ccc(Cl)cc2)cc1OC`, the outcome was “inactive”. With `CCCCN(CC)c1c([N+](=O)[O-])cc(C(F)(F)F)cc1[N+](=O)[O-]` the outcome was “inactive”. For `O=C(O)c1cc(Oc2ccc(C(F)(F)F)cc2Cl)ccc1[N+](=O)[O-]`, the outcome was “inactive”. In the case of `CCOP(=S)(OCC)OC(Cl)C(Cl)(Cl)Cl` (stereo not given), the outcome was “inactive”. For `CCc1cnc(C2=NC(C)(C(C)C)C(=O)N2)c(C(=O)O)c1` (stereo not given), the outcome was “inactive”. For `CNc1cnn(-c2cccc(C(F)(F)F)c2)c(=O)c1Cl`, the outcome was “inactive”. In the case of `CNC(=O)ON=C(C)SC`, the outcome was “inactive”. With `CCNc1nc(Cl)nc(NC(C)(C)C#N)n1` the outcome was “inactive”. In the case of `COP(=O)(OC)SCn1c(=O)oc2cc(Cl)cnc21`, the outcome was “inactive”. In the case of `CC[C@H](C)[C@H]1O[C@]2(C=C[C@@H]1C)C[C@@H]1C[C@@H](C/C=C(\C)[C@@H](O[C@H]3C[C@H](OC)[C@@H](O[C@H]4C[C@H](OC)[C@@H](NC)[C@H](C)O4)[C@H](C)O3)[C@@H](C)/C=C/C=C3\CO[C@@H]4[C@H](O)C(C)=C[C@@H](C(=O)O1)[C@]34O)O2`, the outcome was “inactive”. For `CSc1nc(NC(C)C)nc(NC(C)C)n1`, the outcome was “inactive”. With `C#CCC1=C(C)C(OC(=O)C2C(C=C(C)C)C2(C)C)CC1=O` (stereo not given) the outcome was “inactive”. In the case of `CCCSP(=O)(OCC)SCCC`, the outcome was “inactive”. For `CON=C(C(=O)OC)c1ccccc1CON=C(C)c1cccc(C(F)(F)F)c1`, the outcome was “inactive”. In the case of `CCOP(=S)(OCC)Oc1cc(C)nc(C(C)C)n1`, the outcome was “inactive”. With `CCOP(=S)(OCC)SCCSCC` the outcome was “inactive”. In the case of `CC(C)[C@H](C(=O)O[C@H](C#N)c1cccc(Oc2ccccc2)c1)c1ccc(Cl)cc1`, the outcome was “inactive”. For `CNC(=O)Oc1cccc2c1OC(C)(C)O2`, the outcome was “inactive”. With `N#CSCSC#N` the outcome was “inactive”. In the case of `CC(=NC#N)N(C)Cc1ccc(Cl)nc1`, the outcome was “inactive”. With `CCCSP(=O)(OCC)Oc1ccc(Br)cc1Cl` (stereo not given) the outcome was “inactive”. With `COP(=O)(NC(C)=O)SC` (stereo not given) the outcome was “inactive”. For `C[Si](Cn1cncn1)(c1ccc(F)cc1)c1ccc(F)cc1`, the outcome was “inactive”. With `O=c1ccc(=O)[nH][nH]1` the outcome was “inactive”.
